This experiment deals with Aminopeptidase N (Plasmodium falciparum (isolate 3D7)) (UniProt O96935). Nature of the experiment: P. falciparum M1AAP inhibitors, biochemical, fluorogenic H-Leu-NHMec substrate, 1536-well (AID 1445).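 Note: plate controls were DMSO full reaction for no effect and no enzyme background for full effect.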 The following applies: recombinant M1AAP, H-Leu-NHMec fluorogenic kinetic assay.
[1] abbreviates: at 30 µM, active compounds read high unless noted.

The whole screen tested about 220,000 compounds, of which about 910 (0.41%) were called active. This is one part of a sample in which actives are shown more often than they occur. Results with a measured potency or affinity are listed apart. Values without a mark were called inactive.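 Rule for the calls: active = primary inhibition above the hit cutoff, then over 50% inhibition at one or more dose response concentrations (cut at about 23% in these data, passing the limit was not always enough); inconclusive = conflicting primary data, or primary hits not chosen for dose response; inactive = low primary inhibition, or under 50% at every dose.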

Aminopeptidase N (Plasmodium falciparum (isolate 3D7)), sequence (O96935 whole entry, looked up): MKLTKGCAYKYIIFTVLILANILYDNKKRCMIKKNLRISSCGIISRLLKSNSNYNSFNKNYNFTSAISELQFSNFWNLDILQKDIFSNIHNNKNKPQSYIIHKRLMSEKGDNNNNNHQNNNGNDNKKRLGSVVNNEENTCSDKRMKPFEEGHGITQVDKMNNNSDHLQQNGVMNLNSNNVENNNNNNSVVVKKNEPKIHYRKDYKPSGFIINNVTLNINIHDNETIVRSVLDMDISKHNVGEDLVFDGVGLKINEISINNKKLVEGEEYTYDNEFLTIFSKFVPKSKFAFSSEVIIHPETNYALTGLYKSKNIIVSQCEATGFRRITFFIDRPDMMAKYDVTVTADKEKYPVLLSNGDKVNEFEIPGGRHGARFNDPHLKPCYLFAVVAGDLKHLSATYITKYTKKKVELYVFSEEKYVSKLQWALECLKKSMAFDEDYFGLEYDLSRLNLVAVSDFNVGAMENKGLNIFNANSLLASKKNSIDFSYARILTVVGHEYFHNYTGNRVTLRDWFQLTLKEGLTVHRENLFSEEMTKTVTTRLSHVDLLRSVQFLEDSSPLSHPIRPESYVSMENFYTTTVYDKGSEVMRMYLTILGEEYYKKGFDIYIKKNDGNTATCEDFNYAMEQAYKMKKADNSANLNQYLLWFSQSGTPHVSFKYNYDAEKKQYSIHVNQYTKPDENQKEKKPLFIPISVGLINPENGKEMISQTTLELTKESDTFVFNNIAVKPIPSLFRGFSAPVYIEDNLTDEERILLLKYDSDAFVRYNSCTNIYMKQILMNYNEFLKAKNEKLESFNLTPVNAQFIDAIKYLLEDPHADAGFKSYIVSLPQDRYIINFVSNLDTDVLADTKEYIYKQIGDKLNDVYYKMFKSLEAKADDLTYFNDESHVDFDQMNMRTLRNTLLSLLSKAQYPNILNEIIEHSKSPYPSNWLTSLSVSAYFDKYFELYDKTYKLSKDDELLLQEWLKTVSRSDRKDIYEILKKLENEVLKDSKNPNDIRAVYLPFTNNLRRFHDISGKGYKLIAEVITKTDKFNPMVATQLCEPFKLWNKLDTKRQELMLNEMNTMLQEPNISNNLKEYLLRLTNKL

What is called inhibition is the drop in the measured response relative to a control, in per cent. In the case of `COc1ccc(CN2C(=O)c3cccc4cccc(c34)C2=O)cc1`, the inhibition under setting [1] is -0.38%.

Turning to `Cc1ccc(NC(=O)N2CCC(C(=O)NCc3ccc(F)cc3)CC2)cc1`, under setting [1], the inhibition was 10.1%.

In the case of `Cc1ccc(S(=O)(=O)Nc2nc3n(n2)C(c2ccc(Cl)cc2)CC(=O)N3)cc1` (centres undefined), the inhibition under setting [1] was 4.26%.

Turning to `Cc1ccc(Cl)cc1N1CCN(C(CC(C)C)c2nnnn2CC2CCCO2)CC1` (centres undefined), the inhibition under setting [1] is -6.33%.

With `COC(=O)COC(=O)c1ccc(-n2nnnc2SC)cc1`, under setting [1], the inhibition is -3%.

For `O=C(O)CSc1cc(C(=O)c2cc(F)ccc2O)cn2c(=O)c3c(-c4ccccc4)csc3nc12`, the inhibition under setting [1] was 21.3%.

`O=C(COc1cccc2cccnc12)N/N=C/c1ccccc1O`: the inhibition under setting [1] is -2.77%.

As to `O=C(CSc1nnc(-c2ccccn2)n1Cc1ccccc1)N1CCOCC1`, the inhibition under setting [1] is 2.23%.

On to `O=C1OC(c2cccs2)=N/C1=C\c1ccc(-c2ccccc2Cl)o1`, for which the inhibition under setting [1] is 15.5%.

On to `O=c1c2ccccc2nc2n1CC/C2=C\c1ccccc1[N+](=O)[O-]`, for which the inhibition under setting [1] is 1.69%.

On to `CCOc1cc(/C=C(/C#N)c2nc3ccccc3[nH]2)ccc1Oc1ccc([N+](=O)[O-])cn1`, for which the inhibition under setting [1] is 1.44%.

Regarding `CC(=O)Nc1ccc2nc(NC(=O)c3cccs3)sc2c1`, the inhibition under setting [1] is 4.98%.

As to `O=c1[nH]c2cc3c(cc2cc1CN(Cc1cccnc1)Cc1nnnn1Cc1ccco1)OCCO3`, the inhibition under setting [1] is 26.5% (active).

As for `CSc1nc2c(c(=O)[nH]1)C(c1cccs1)C1=C(CCCC1=O)N2` (centres undefined), the inhibition under setting [1] is 9.61%.

On to `COc1ccc(N/C(C)=C2/C(=O)C(=O)N(CCO)C2c2ccc([N+](=O)[O-])cc2)cc1` (centres undefined), for which the inhibition under setting [1] is 23.9% (active).

As for `C=CCc1cccc2cc(C(=O)NNC(=O)c3ccncc3)c(=O)oc12`, the inhibition under setting [1] was 20.9%.

Take `COc1cc(/C=C/C(=O)O)cc(S(=O)(=O)Nc2ccc3nc(C)sc3c2)c1OC`: the inhibition under setting [1] is 3.42%.

With `Cc1nc(SCC(=O)NCc2cccs2)nc(C)c1C`, under setting [1], the inhibition was 1.91%.

In the case of `CCNC(=S)N(CCc1ccc(S(N)(=O)=O)cc1)C1CC(=O)N(c2ccccc2)C1=O` (centres undefined), the inhibition under setting [1] is 2.82%.

Take `Nc1nonc1C(=O)N/N=C/c1ccc(-c2cccc([N+](=O)[O-])c2)o1`: the inhibition under setting [1] is 7.55%.

`COc1cccc(NS(=O)(=O)c2ccc3c(c2)C2C=CCC2C(c2ccc(C(=O)O)cc2)N3)c1` (centres undefined): the inhibition under setting [1] was 22.8%.

As to `Cc1cc2oc(=O)cc(CN3CCC(C)CC3)c2cc1Cl`, the inhibition under setting [1] is 0.59%.

For `COc1ccc(C(=O)Nc2cc(C(=O)NCCc3ccccc3)ccc2Cl)cc1`, the inhibition under setting [1] was 13.3%.

For the molecule `Cc1cc(N2CCN(c3ccccn3)CC2)n2c(nc3ccccc32)c1C#N`, the inhibition under setting [1] is -0.82%.

In the case of `O=C1NC(=S)S/C1=C\c1coc2ccccc2c1=O`, the inhibition under setting [1] is 14.4%.

`O=C(N/N=C/c1ccc(Cl)s1)c1ccccc1[N+](=O)[O-]`: the inhibition under setting [1] is 9.55%.

Turning to `CC1(C)OC2OC(C(=O)N/N=C/c3ccccc3F)C3OC(C)(C)OC3C2O1` (centres undefined), the inhibition under setting [1] was -0.42%.

In the case of `CCCCC(CCC(=O)Nc1ccccc1C(=O)OCC)C(=O)O` (centres undefined), the inhibition under setting [1] was 0.91%.

With `CCN(CC)S(=O)(=O)c1ccc(C)c(NC(=O)c2cc(C)oc2C)c1`, the inhibition under setting [1] was 3.95%.

`O=C(O)CCC(=O)N(Cc1ccco1)C1CC(=O)N(c2ccccc2)C1=O` (centres undefined): the inhibition under setting [1] was 7.06%.

Turning to `CCOC(=O)N1CCN(c2c(NCc3ccccc3OC)c(=O)c2=O)CC1`, under setting [1], the inhibition is 1.73%.

In the case of `CCOC(=O)N1CCN(c2c(NCc3ccc(Cl)cc3)c(=O)c2=O)CC1`, under setting [1], the inhibition was 5.09%.

As to `COc1ccc(C(=O)N/N=C/c2cc3ccccc3[nH]c2=O)cc1`, the inhibition under setting [1] was 6.42%.

Turning to `COc1cc2ccccc2cc1C(=O)NC(=S)Nc1cccc(C(=O)O)c1C`, the inhibition under setting [1] was 8.01%.

On to `COCCNC(=S)N1CCc2cc(OC)c(OC)cc2C1COc1ccc(C(C)C)cc1` (centres undefined), for which the inhibition under setting [1] is 15.1%.

For the molecule `CN1CCN(Cc2cc(Cl)c3cccnc3c2OC(=O)c2cccs2)CC1`, the inhibition under setting [1] is -1.84%.

Regarding `O=C(Oc1c(CN2CCOCC2)cc(Cl)c2cccnc12)c1ccccc1`, the inhibition under setting [1] was 4.42%.

With `CCOC(=O)c1cc2c(=O)n3ccccc3nc2n(CCOC)c1=NC(=O)c1ccncc1`, the inhibition runs as follows: (at 30 µM, active compounds read high) 45.3% (active); (at 100 µM (top of the series)) 16.6%.

For `CCOC(=O)c1cc2c(=O)n3ccccc3nc2n(CCCOC)c1=NC(=O)c1ccncc1`, the inhibition under setting [1] is 10.7%.

As for `CCOC(=O)c1cc2c(=O)n3ccccc3nc2n(CCOC)c1=NC(=O)C(C)(C)C`, the inhibition under setting [1] is 16.9%.

`O=C(NCCc1ccccc1)C1CCN(c2nc3ccccc3o2)CC1`: under setting [1], the inhibition is 1.06%.

On to `O=S(=O)(c1ccc2c(c1)OCCO2)N1CCC(n2cnc3cc(F)ccc32)CC1`, for which the inhibition under setting [1] is 2.37%.

For `O=S(=O)(c1ccc2c(c1)OCCO2)N1CCC(n2nnc3cc(C(F)(F)F)ccc32)CC1`, the inhibition under setting [1] is -4.12%.

As to `Cc1noc(NS(=O)(=O)c2ccc(NC(=O)CSc3ncccn3)cc2)c1C`, the inhibition under setting [1] is 1.83%.

In the case of `O=c1[nH]c2cc(Cl)c([N+](=O)[O-])nc2[nH]1`, under setting [1], the inhibition was 11.7%.

For the molecule `O=C(C1=C(O)C(=O)N(CCc2ccccc2)C1c1cccnc1)c1ccco1` (centres undefined), the inhibition under setting [1] was 9.09%.

Regarding `COc1cc(/C=C2\SC(=S)N(Nc3ccccc3)C2=O)ccc1O`, under setting [1], the inhibition was 13.9%.

On to `O=C(CNC(=S)N(CCCN1CCOCC1)Cc1cccs1)NC1CCCC1`, for which the inhibition under setting [1] was 5.27%.

Turning to `COc1ccc(C(=O)/C(C#N)=N/Nc2ccc([N+](=O)[O-])cc2)cc1`, the inhibition under setting [1] was 3.64%.

For `CCOC(=O)C1=C(O)/C(=C/c2ccccn2)SC1=Nc1ccc(Cl)cc1`, the inhibition under setting [1] was -2.13%.

With `CCOc1ccc(OCC)c(NC(=O)CN2CCC(NC(=O)c3cccc(F)c3)CC2)c1`, under setting [1], the inhibition is 8.37%.

Turning to `COc1ccc(F)cc1S(=O)(=O)Nc1ccc(C)cc1`, the inhibition under setting [1] is -1.13%.

Regarding `CC(=O)Nc1ccc(NS(=O)(=O)c2cc([N+](=O)[O-])ccc2C)cc1`, the inhibition under setting [1] was 2.22%.

Regarding `O=C(Nc1ccccc1N1CCOCC1)c1cccnc1`, under setting [1], the inhibition is -1.63%.

For the molecule `COc1ccc(/C=N/N=C2/NC(=O)C(CC(=O)NC(C)C)S2)cc1` (centres undefined), the inhibition under setting [1] was 10.2%.

For `COc1cc(C(=O)Nc2ccc(S(=O)(=O)Nc3ncccn3)cc2)c([N+](=O)[O-])cc1OC`, under setting [1], the inhibition was 1.81%.

Consider `CC(C)COC(=O)N(C)c1ccc(C(O)(C(F)(F)F)C(F)(F)F)cc1`, for which, under setting [1], the inhibition was 11.6%.

On to `O=C(NC1CCN(C(=S)NCCc2ccccc2)CC1)C1CCCCC1`, for which the inhibition under setting [1] is -6.9%.

Take `O=C(CSc1nc2c(c(=O)[nH]1)CCC2)Nc1cccc(Cl)c1`: the inhibition under setting [1] is 1.88%.

Consider `CC(C)Oc1ccc(NC(N)=O)cc1`, for which, under setting [1], the inhibition is 4.7%.

As for `Cc1noc(NC(=O)c2cccc(C(F)(F)F)c2)c1Cl`, under setting [1], the inhibition was 1.44%.

On to `CCC(C)NCCCCOc1cc(C)cc(C(C)C)c1` (centres undefined), for which the inhibition under setting [1] is 3.28%.

Regarding `CCCS(=O)(=O)NCc1ccc2c(c1)cc(C)n2C`, the inhibition under setting [1] was 7.58%.

These data come from PubChem BioAssay AID1445 (SRMLSC, 2008).
